Data published in PubChem BioAssay (NCI).
Where “and” joins values, the source holds several entries; their conditions need not be identical. Equal values may be shown once. About 83,000 compounds went through this panel and 20% of them were active in at least one assay; those are over-represented in the sample as a whole.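 Step 1: grow cells in 96-well plates. Step 2: add test compound at a single concentration. Step 3: incubate 48 h. Step 4: record percent growth.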 Calls of active or inactive are those of the source.

test system: IGROV1 ovarian; assay: NCI-60 one-dose screen, 48 h (100 = growth as untreated, 0 = no growth, -100 = all killed); conditions: 10 µM
Procedure: Growth inhibition of the IGROV1 human tumor cell line is measured as a screen for anti-cancer activity. Cells are grown in 96 well plates and exposed to the test compound for 48 hours. Compounds are tested at a single concentration, which is 10^-5 M for most compounds. The reported endpoint is percent growth (GI% or GIPRCNT), where numbers from 0 - 100% represent growth inhibition, and numbers from -100% - 0 represent cell death. For example, a value of 40 represents 60% growth inhibition. A value of 0 means no net growth occurred over the course of the experiment. A value of -40 indicates 40% of cells at the beginning of the experiment died by the end of the experiment. A value of -100 means all cells are dead at the end of the experiment.
NCI-60 Human Tumor Cell Lines Screen was performed using the standard one-dose NCI protocol, which is described in more detail at https://dtp.cancer.gov/discovery_development/nci-60/default.htm.
Compounds with GIPRCNT values below 10 were considered active. Activity score was based on GIPRCNT using the following formula: […]
Score is 0 for GIPRCNT values of 100 or above, 50 for GIPRCNT values of 0, and 100 for GIPRCNT values of -100.

| Compound | growth |
| --- | --- |
| CC1(C)OB(c2ccc(Cn3cc(F)c(=O)[nH]c3=O)cc2)OC1(C)C | 98.8% (inactive) |
| O=C(O)c1sccc1O | 74.7% (inactive) |
| COc1ccc(Cl)cc1C(=O)NCCc1ccc(S(=O)(=O)NC(=O)NC2CCCCC2)cc1 | 119% (inactive) and 99.4% (inactive) |

same assay, conditions: 10 µM unless noted

| Compound | growth |
| --- | --- |
| Oc1ccc(/C=C/c2ccccc2)cc1 | 57.5% (inactive) and 59.9% (inactive) |
| Cc1c(Cl)cccc1NCN1C(=O)c2ccccc2C1=O | 116% (inactive) |
| Clc1ccc(SSc2ccc(Cl)cc2)cc1 | 102% (inactive) and 83.4% (inactive) |
| COc1ccc(S(=O)(=O)N2CCOCC2)cc1NC(=O)c1[nH]c(C)c2c1CCCCC2=O | 108% (inactive) and 47.1% (inactive) |
| C#CCN(C)Cc1ccccc1 | 103% (inactive) and 120% (inactive) |
| CCN(CC)CCC(CNc1ccnc2cc(Cl)ccc12)c1ccc(OC)cc1 (stereo not given) | 52.3% (inactive) and 38% (inactive) |
| O=C(N/N=C/c1ccccc1)N/N=C/c1ccccc1 | 99.9% (inactive) and 106% (inactive) |
| COc1ccc2nc(Cl)cc(C)c2c1 | 108% (inactive) and 132% (inactive) |
| N#CCCOc1ccccc1 | 102% (inactive) |
| O=C(O)CCCCc1ccc([N+](=O)[O-])cc1 | 98.1% (inactive) and 95.9% (inactive) |
| O=S1(=O)CC(Br)C(Br)C1 (stereo not given) | 90.1% (inactive) and 59% (inactive) |
| Oc1ccccc1/C=N\NC(=S)N/N=C/c1ccccc1O | 20.9% (inactive) and 34.5% (inactive) |
| CN1C(=O)C(N=Nc2ccc([N+](=O)[O-])cc2)SC1=S (stereo not given) | 56.7% (inactive) and 71.7% (inactive) |
| CC12CCC(CC1)C(C)(C)O2 | 103% (inactive) |
| CCN(CC)CCCC(C)Nc1cnc(C(=O)Nc2cc(F)cc3cccnc23)cn1 (stereo not given) | 41.7% (inactive) and -21.9% (active) |
| CC(C)N=c1cc2n(-c3ccc(Cl)cc3)c3ccccc3nc-2cc1Nc1ccc(Cl)cc1 | 30.2% (inactive) and -9.37% (active) |
| Nc1ccccc1SC1CC(=O)N(c2cccc3ccccc23)C1=O (stereo not given) | 99.1% (inactive) |

| Compound | growth |
| --- | --- |
| O=C(CCc1ccc(O)cc1)N/N=C/c1cc(Br)ccc1O | 62.5% (inactive) |
| CC1=C(/C=C/C(C)=C/C=C/C(C)=C/C=N/NC(=S)NC(=S)N/N=C/C=C(C)/C=C/C=C(C)/C=C/C2=C(C)CCCC2(C)C)C(C)(C)CCC1 | -34.8% (active) and -39.5% (active) |
| CCCCCN(CCCCC)CC(O)c1cc2c(c3ccccc13)CCCC2 (stereo not given) | 48.9% (inactive) and -1.04% (active) |
| Nc1nc(SC/C=C/CCl)c2[nH]cnc2n1 | 114% (inactive) and 97.3% (inactive) |
| NC(=O)c1ccccc1OCC(O)CO (stereo not given) | 108% (inactive) |
| COc1c(/C(C)=N/N=c2sc(C(C)=O)nn2-c2ccc(Cl)cc2)c(Oc2ccccc2)c(OC)c2occc12 | 102% (inactive) and 94.5% (inactive) |
| CCOc1ccc2nc3cc(N)ccc3c(N)c2c1 | 69.9% (inactive) and 99.4% (inactive) |
| O=C1NC(=O)C2(CCc3ccccc32)N1 (stereo not given) | 119% (inactive) and 106% (inactive) |
| CN(C)CCC(=O)c1ccc(Cl)cc1 | 100% (inactive) and 116% (inactive) |
| CC1=C[C@H]2c3c(c(O)c(O)c4oc5cc(O)cc(O)c5c(=O)c34)[C@H](c3cc(O)c(O)c4oc5cc(O)cc(O)c5c(=O)c34)[C@H]2C(C)(C)C1 | 14.1% (inactive) and -13.1% (active) |
| CC(=O)Nc1ccc2cc3ccc(NC(C)=O)cc3nc2c1 | 85.8% (inactive) and 101% (inactive) |
| Cc1cc(O)c(C(C)C)cc1S(=O)(=O)O (tested in a mixture with another compound) | 102% (inactive) and -2.34% (active) and 93.9% (inactive) |
| CCN(CC)CCOc1ccc(/C=N/Nc2nc3c([nH]2)c(=O)n(C)c(=O)n3C)cc1 | 110% (inactive) and 91.2% (inactive) |
| O=C(O)C1C2C=CC(C2)C1C(=O)O (stereo not given) | 95.2% (inactive) and 25.2% (inactive) and 106% (inactive) |
| Cc1ccc(S(=O)(=O)NCN2C(=O)c3ccccc3C2=O)cc1 | 107% (inactive) |
| COc1cc2nc(N3CCN(C(=O)C4COc5ccccc5O4)CC3)nc(N)c2cc1OC (stereo not given) | 93.4% (inactive) and 109% (inactive) and 95.6% (inactive) |
| O=[N+]([O-])c1ccc2nc3c4ccccc4c4ccccc4c3nc2c1 | 58.8% (inactive) |

same assay, conditions: 50 µM

| Compound | growth |
| --- | --- |
| CC1(C)OB(c2ccc(Cn3cc(F)c(=O)[nH]c3=O)cc2)OC1(C)C | 44.1% (inactive) |

same assay, conditions: 100 µM

| Compound | growth |
| --- | --- |
| O=C(O)c1sccc1O | 36% (inactive) |
| COc1ccc(Cl)cc1C(=O)NCCc1ccc(S(=O)(=O)NC(=O)NC2CCCCC2)cc1 | 69.2% (inactive) |
